Hit rate of the full screen: of about 48,000 compounds, about 13,000 (27%) showed an effect of 50% or more. This is one part of the list.
Each molecule was assayed on Wolbachia pipientis (assay: Anti-Wolbachia Cell-Based Screen). Conditions: 5 µM.
Assay type: functional
Design: scale not given: in the data most compounds retested in dose-response had high values
CCc1noc(C(C)N(C)CC(=O)Nc2cccc(C)n2)n1 (configuration not stated) was tested, and the “Percent Effect” value was 0.4126%.
With Cn1c(Cn2ccnc2)nnc1C1CCN(C(=O)c2ccncc2)CC1 the “Percent Effect” value was 74.15%.
For Cc1nncn1CCNC(=O)C(C)(C)c1cccc(Cl)c1, the “Percent Effect” value was -9.762%.
In the case of CCCc1nc(CN2CCOC(Cn3cncn3)C2)cs1 (configuration not stated), the “Percent Effect” value is reported as 112.9%.
For CCOC(=O)c1coc(N2CCC(N3CCC(O)CC3)CC2)n1, the “Percent Effect” value was -0.9238%.
In the case of Cc1noc(COCC(=O)Nc2ncccc2Br)n1, the “Percent Effect” value is reported as -14.88%.
Cc1nc(CN2CCO[C@H]3CN(C(=O)c4cccn4C)C[C@H]32)cs1 was tested, and the “Percent Effect” value was 4.285%.
CC(C)c1noc(CN2CCN(C(=O)c3cccc(F)c3)CC2)n1 was tested, and the “Percent Effect” value was 101.9%.
For CNC(=O)C(C)(C)CNC(=O)Nc1ccc(C)cn1, the “Percent Effect” value was -9.639%.
Cc1cnc(CN2CCCC(c3cc(C(F)(F)F)[nH]n3)C2)cn1 (configuration not stated) was tested, and the “Percent Effect” value was -5.55%.
For O=C(NCc1ccc(Cl)cc1)[C@@H]1Cc2[nH]cnc2CN1CC1CC1, the “Percent Effect” value was 10.78%.
O=c1[nH]nc2c(N3CCCCCC3)nccn12 was tested, and the “Percent Effect” value was 114.9%.
With CCC(CO)NC(=O)Cc1ccc(NC(=O)CC2=CCCCC2)cc1 (configuration not stated) the “Percent Effect” value was -16.18%.
With Cc1cc(=O)n(C)cc1NC(=O)Cc1cccc(Cl)c1 the “Percent Effect” value was 5.962%.
For CNc1ccc(CC2CCCN(C(=O)c3c(C)noc3C)C2)nn1 (configuration not stated), the “Percent Effect” value was 118%.
C1CC(NCc2nc(C3CC3)no2)CN(Cc2noc(C3CC3)n2)C1 (configuration not stated) was tested, and the “Percent Effect” value was 4.824%.
COc1ccccc1C1(O)CCCN(C(=O)c2csc(C(C)=O)c2)C1 (configuration not stated) was tested, and the “Percent Effect” value was 80.49%.
With Cc1noc(Cl)c1CCC(=O)N1CCC(CC(N)=O)CC1 the “Percent Effect” value was -2.795%.
O=C(O)C(F)(F)F.O=C(O)C(F)(F)F.O=C(O)CN1CCC(F)(F)C2(CCN(c3ccccc3)C2)C1 (configuration not stated) was tested, and the “Percent Effect” value was -5.23%.
In the case of O=C(NCc1ccccc1)c1nc2c(o1)CN(C(=O)c1cccnc1)C2.O=C(O)C(F)(F)F, the “Percent Effect” value is reported as -11.3%.
Cc1ccc(C(=O)NC2CCCN(C)C2)c(=O)[nH]1 (configuration not stated) was tested, and the “Percent Effect” value was 91.25%.
In the case of COc1ccccc1N1CCN(C(=O)Cn2nccc2C)CC1(C)C, the “Percent Effect” value is reported as 4.467%.
In the case of Cc1ccc(OC2(C(=O)O)CCN(C/C=C/c3ccco3)CC2)cc1, the “Percent Effect” value is reported as -1.713%.
COc1ccc(-c2cc[nH]n2)cc1CNC1CCCC1 was tested, and the “Percent Effect” value was -3.837%.
COc1ccc2c(C)c(C(=O)N3CCC(NC(C)=O)C3)oc2c1 (configuration not stated) was tested, and the “Percent Effect” value was 4.828%.
With O=C(Cc1ccccc1Cl)N1CCCC(n2cncn2)C1 (configuration not stated) the “Percent Effect” value was -8.361%.
CS(=O)(=O)CCC(=O)N1CCC2(CCCN(C3CCOCC3)C2=O)C1 (configuration not stated) was tested, and the “Percent Effect” value was -5.583%.
CC1=N[C@@]2(CC[C@@H]3CN(CC(C)C)C[C@@H]32)C(=O)N1C.O=C(O)C(F)(F)F was tested, and the “Percent Effect” value was 8.258%.
c1cn(CCc2c[nH]cn2)c(-c2cc(CN3CCCC3)cs2)n1 was tested, and the “Percent Effect” value was -0.5916%.
Cc1nc(CN2CCC3(CC2)C(=O)N(C)CCN3C)cs1.O=C(O)C(F)(F)F.O=C(O)C(F)(F)F.O=C(O)C(F)(F)F was tested, and the “Percent Effect” value was 99.41%.
With COCC1CC2(CCN(C(=O)c3ccc(F)c(Cl)c3)CC2)CO1 (configuration not stated) the “Percent Effect” value was -3.157%.
For Cc1oc(C(=O)O)cc1S(=O)(=O)Nc1ccccc1F, the “Percent Effect” value was 96.87%.
For NS(=O)(=O)CCN1CCOC(c2ccsc2)C1 (configuration not stated), the “Percent Effect” value was -9.667%.
In the case of Cn1cc(Br)c(=O)c(NS(=O)(=O)c2cc(F)ccc2Cl)c1, the “Percent Effect” value is reported as -8.345%.
For Cc1csc(CN(C)C2CCN(c3sccc3C#N)C2=O)n1 (configuration not stated), the “Percent Effect” value was 9.47%.
For CNS(=O)(=O)Cc1cccc(CNc2ccc(C#N)cn2)c1, the “Percent Effect” value was 5.411%.
For O=C(c1ccc2[nH]nnc2c1)N1CCCC(n2cccn2)C1 (configuration not stated), the “Percent Effect” value was -7.495%.
In the case of CC(C)(C)NC(=O)c1cnc(C(C)(C)C)s1, the “Percent Effect” value is reported as 6.371%.
With Cc1ccsc1CNc1ccc(C(=O)N2CCNC(=O)C2)cn1 the “Percent Effect” value was -3.195%.
In the case of N#Cc1cccc(S(=O)(=O)NC(=O)CCOCC(F)(F)F)c1, the “Percent Effect” value is reported as 2.733%.
For CC(C)Oc1cccc(C(=O)C2CCCN(C(=O)c3ccoc3)C2)c1 (configuration not stated), the “Percent Effect” value was 9.263%.
For COC(=O)c1cccc(C(=O)N(C)Cc2ccsc2)c1, the “Percent Effect” value was 77.93%.
For Cc1ccccc1[C@@H]1CN(CCCS(=O)(=O)N(C)C)C[C@H]1C(=O)O, the “Percent Effect” value was -19.2%.
COc1cc(N2C[C@@H]3COC[C@]3(COc3ccccn3)C2)ncn1.O=C(O)C(F)(F)F.O=C(O)C(F)(F)F was tested, and the “Percent Effect” value was 106%.
With COc1cc2c(nn1)CCN(Cc1nc(Cc3ccccc3)no1)C2 the “Percent Effect” value was -1.36%.
With COc1cccc(-c2cccc(-c3ccn(CC4COCCO4)n3)c2)n1 (configuration not stated) the “Percent Effect” value was -14.19%.
With O=C1O[C@@H]2CN(c3cnccn3)C[C@@H]2N1CCCc1ccc(F)cc1 the “Percent Effect” value was 20.37%.
For CC(C)NC(=O)N1CCC2(CC1)CC[C@@]1(C(=O)N(C)C)CN(C)C[C@@H]21, the “Percent Effect” value was -18.22%.
With CCN(CCNC(=O)C1CCN(C(C)=O)CC1)c1ccccc1C the “Percent Effect” value was -4.01%.
In the case of CCc1nc(C)c(C2CC(=O)Nc3c2c(C(C)(C)C)nn3C)[nH]1 (configuration not stated), the “Percent Effect” value is reported as -1.206%.
In the case of Cn1c(C(F)(F)F)nn(CCNC(=O)c2nc3ccccc3s2)c1=O, the “Percent Effect” value is reported as -27.26%.
CC(C)c1nnc(CNC2CCCN(Cc3noc(C4CC4)n3)C2)o1 (configuration not stated) was tested, and the “Percent Effect” value was 144.7%.

Reference: ChEMBL document CHEMBL3988442, “University of Dundee, Small-Polar-MMV Screening Library” (2021)
